Test results: PubChem BioAssay (NCATS)
Inconclusive results are not listed. Active and inactive are the calls of the source. Calls come from the whole dose curve; as a rule, active = well fitted curve in the direction sought with a large enough effect; inconclusive = small, poorly fitted or top-dose-only effect, or another doubt; inactive = no such curve, though single readings can be large; an effect the other way counts as inactive or inconclusive.

Tests used:
NIH3T3 = assay: qHTS assay to identify novel small-molecules to repurpose for Merkel cell carcinoma treatment (AID 1296009); conditions: MCC and control cell lines, CellTiter-Glo viability, 72 h; at 44.8 µM (top of the series) unless noted; note: nearly all actives have a fitted effect of over 60% in size
Summary of the method: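 Cells were incubated with compound for 72 hr at 37 degree celsius before CellTiter-Glo addition. Luminescence was normalized with no-cell wells as full cytotoxicity and DMSO as baseline.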

C33A = assay: Primary qHTS to identify gynecologic anti-cancer compounds using libraries of approved drugs and bioactive compounds (AID 1345084); conditions: Gynecologic cancer cell panel viability, ATPlite luminescence, 48 h; series mostly up to 57.5 µM; note: % is set by controls: 0 for no effect and ±100 for the full control effect; nearly all actives have a fitted effect of over 55% in size
Summary of the method: (§1)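 Five-point cytotoxicity, 48 h drug exposure at 37 C, 5% CO2, on cells seeded 16 h beforehand. ATP content read by ATPlite luminescence.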

CASKI = assay: as above; conditions: Gynecologic cancer cell panel viability, ATPlite luminescence, 48 h; series mostly up to 57.5 µM
Summary of the method: as §1

Es-2 = assay: as above; conditions: Gynecologic cancer cell panel viability, ATPlite luminescence, 48 h; series mostly up to 57.5 µM
Summary of the method: as §1

HeLa = assay: as above; conditions: Gynecologic cancer cell panel viability, ATPlite luminescence, 48 h; series mostly up to 57.5 µM
Summary of the method: as §1

Hek293T = assay: as above; conditions: Gynecologic cancer cell panel viability, ATPlite luminescence, 48 h, control line for the selectivity index; series mostly up to 57.5 µM
Summary of the method: as §1

JEG-3 = assay: as above; conditions: Gynecologic cancer cell panel viability, ATPlite luminescence, 48 h; series mostly up to 57.5 µM
Summary of the method: as §1

OV90 = assay: as above; conditions: Gynecologic cancer cell panel viability, ATPlite luminescence, 48 h; series mostly up to 57.5 µM
Summary of the method: as §1

PA-1 = assay: as above; conditions: Gynecologic cancer cell panel viability, ATPlite luminescence, 48 h; series mostly up to 57.5 µM
Summary of the method: as §1

SKOV3 = assay: as above; conditions: Gynecologic cancer cell panel viability, ATPlite luminescence, 48 h; series mostly up to 57.5 µM
Summary of the method: as §1

Tov-21-G = assay: as above; conditions: Gynecologic cancer cell panel viability, ATPlite luminescence, 48 h; series mostly up to 57.5 µM
Summary of the method: as §1

Tov112D = assay: as above; conditions: Gynecologic cancer cell panel viability, ATPlite luminescence, 48 h; series mostly up to 57.5 µM
Summary of the method: as §1

CAOV3 = assay: as above; conditions: Gynecologic cancer cell panel viability, ATPlite luminescence, 48 h; series mostly up to 57.5 µM
Summary of the method: as §1

Nc1nc(COC(=O)c2ccc([N+](=O)[O-])cc2)nc(Nc2ccccc2)n1
inactive: outcome (NIH3T3) | Potency (C33A) | outcome (CASKI) | Potency (Es-2) | Potency (HeLa) | Potency (Hek293T) | Potency (JEG-3) | Potency (OV90) | Potency (PA-1) | Potency (SKOV3) | Potency (Tov-21-G) | Potency (Tov112D)

CC(C)(O)C1CC=C(C(=O)OC[C@H]2O[C@@H](OC(=O)C3=CCC(C(C)(C)O)CC3)[C@H](O)[C@@H](O)[C@@H]2O)CC1 (stereo partly drawn)
inactive: outcome (NIH3T3) inactive [at 17.4 µM] | Potency (C33A) | outcome (CASKI) | Potency (Es-2) | Potency (HeLa) | Potency (Hek293T) | Potency (JEG-3) | Potency (OV90) | Potency (PA-1) | Potency (SKOV3) | Potency (Tov-21-G) | Potency (Tov112D)

C=C(C(=O)O)C1CC(OC(=O)CC(C)CC)C2(C)CCCC(=C)C2C1 (stereo not drawn)
inactive: outcome (NIH3T3) | Potency (C33A) | outcome (CASKI) | Potency (Es-2) | Potency (HeLa) | Potency (Hek293T) | Potency (JEG-3) | Potency (OV90) | Potency (PA-1) | Potency (SKOV3) | Potency (Tov-21-G) | Potency (Tov112D)

OC[C@H]1O[C@@H](OCCc2ccccc2)[C@H](O[C@@H]2OC[C@@H](O)[C@H](O)[C@H]2O)[C@@H](O)[C@@H]1O
inactive: outcome (NIH3T3) inactive [at 17.4 µM] | Potency (C33A) | outcome (CASKI) | Potency (Es-2) | Potency (HeLa) | Potency (Hek293T) | Potency (JEG-3) | Potency (OV90) | Potency (PA-1) | Potency (SKOV3) | Potency (Tov-21-G) | Potency (Tov112D)

COC(=O)/C=C/c1ccc(O[C@@H]2O[C@H](CO)[C@@H](O)[C@H](O)[C@H]2O)cc1
inactive: outcome (NIH3T3) | Potency (C33A) | outcome (CASKI) | Potency (Es-2) | Potency (HeLa) | Potency (Hek293T) | Potency (JEG-3) | Potency (OV90) | Potency (PA-1) | Potency (SKOV3) | Potency (Tov-21-G) | Potency (Tov112D)

CC1=C2C(=O)C=C(CO[C@@H]3O[C@H](CO)[C@@H](O)[C@H](O)[C@H]3O)[C@@H]2[C@H]2OC(=O)[C@H](C)[C@@H]2CC1
inactive: outcome (NIH3T3) inactive [at 17.4 µM] | Potency (C33A) | outcome (CASKI) | Potency (Es-2) | Potency (HeLa) | Potency (Hek293T) | Potency (JEG-3) | Potency (OV90) | Potency (PA-1) | Potency (SKOV3) | Potency (Tov-21-G) | Potency (Tov112D)

COC(=O)[C@]1(C)CCC[C@@]2(C)[C@@H]3CC[C@@H]4C[C@@]3(CC[C@@H]21)C[C@H]4C(=O)O
inactive: outcome (NIH3T3) | Potency (C33A) | outcome (CASKI) | Potency (Es-2) | Potency (HeLa) | Potency (Hek293T) | Potency (JEG-3) | Potency (OV90) | Potency (PA-1) | Potency (SKOV3) | Potency (Tov-21-G) | Potency (Tov112D)

CN1CCN(C(=O)c2cc3cc(Cl)ccc3[nH]2)CC1
inactive: outcome (NIH3T3) | Potency (C33A) | outcome (CASKI) | Potency (Es-2) | Potency (HeLa) | Potency (Hek293T) | Potency (JEG-3) | Potency (OV90) | Potency (PA-1) | Potency (SKOV3) | Potency (Tov-21-G) | Potency (Tov112D)

O=C(/C=C/N1C[C@@H]2C[C@@H]1CN2c1ccccn1)c1ccccc1O
inactive: outcome (NIH3T3) | Potency (C33A) | outcome (CASKI) | Potency (Es-2) | Potency (HeLa) | Potency (Hek293T) | Potency (JEG-3) | Potency (OV90) | Potency (PA-1) | Potency (Tov-21-G) | Potency (Tov112D)

CC1(C)CC=C(c2cnc3ccccc3c2)c2cc(C(=O)Nc3ccc(C(=O)O)cc3)ccc21
inactive: Potency (C33A) | Potency (CAOV3) | outcome (CASKI) | Potency (Es-2) | Potency (HeLa) | Potency (Hek293T) | Potency (JEG-3) | Potency (OV90) | Potency (PA-1) | Potency (SKOV3) | Potency (Tov-21-G) | Potency (Tov112D)

COC(=O)C1=COC(OC2OC(CO)C(O)C(O)C2O)C2C(COC(=O)/C=C/c3ccc(O)c(O)c3)C(O)C(O)C12 (stereo not drawn)
inactive: Potency (C33A) | Potency (CAOV3) | outcome (CASKI) | Potency (Es-2) | Potency (HeLa) | Potency (Hek293T) | Potency (JEG-3) | Potency (OV90) | Potency (PA-1) | Potency (SKOV3) | Potency (Tov-21-G) | Potency (Tov112D)

CC(C)=CCC[C@](C)(O[C@@H]1O[C@H](CO[C@@H]2O[C@@H](CO)[C@H](O)[C@H]2O[C@@H]2OC[C@@H](O)[C@H](O)[C@H]2O)[C@@H](O)[C@H](O)[C@H]1O)[C@H]1CC[C@]2(C)[C@@H]1[C@H](O)CC1[C@@]3(C)CC[C@H](O[C@@H]4O[C@H](CO)[C@@H](O)[C@H](O)[C@H]4O[C@@H]4O[C@H](CO)[C@@H](O)[C@H](O)[C@H]4O)C(C)(C)C3CC[C@]12C (stereo partly drawn)
inactive: activity change, negative = cytotoxicity (C33A) 7.16% [at 6.55 µM] | activity change, negative = cytotoxicity (CAOV3) 9.01% [at 6.55 µM] | activity change, negative = cytotoxicity (CASKI) 10.9% [at 6.55 µM] | activity change, negative = cytotoxicity (Es-2) 4.94% [at 6.55 µM] | activity change, negative = cytotoxicity (HeLa) -1.43% [at 6.55 µM] | activity change, negative = cytotoxicity (Hek293T) 2.28% [at 6.55 µM] | activity change, negative = cytotoxicity (JEG-3) 5.39% [at 6.55 µM] | activity change, negative = cytotoxicity (OV90) -2.38% [at 6.55 µM] | activity change, negative = cytotoxicity (PA-1) 11.1% [at 6.55 µM] | activity change, negative = cytotoxicity (SKOV3) 24.5% [at 6.55 µM] | activity change, negative = cytotoxicity (Tov-21-G) 0.809% [at 6.55 µM] | activity change, negative = cytotoxicity (Tov112D) 0.454% [at 6.55 µM]

Oc1ccc2c(-c3c(-c4ccccn4)nn4c3CCC4)ccnc2c1
inactive: Potency (C33A) | Potency (CAOV3) | outcome (CASKI) | Potency (Es-2) | Potency (HeLa) | Potency (Hek293T) | Potency (JEG-3) | Potency (OV90) | Potency (PA-1) | Potency (SKOV3) | Potency (Tov-21-G) | Potency (Tov112D)

C=C(C(=O)O)[C@@H]1CC[C@@]2(C)CCC[C@@](C)(O)[C@@H]2C1
inactive: Potency (C33A) | Potency (CAOV3) | outcome (CASKI) | Potency (Es-2) | Potency (HeLa) | Potency (Hek293T) | Potency (JEG-3) | Potency (OV90) | Potency (PA-1) | Potency (SKOV3) | Potency (Tov-21-G) | Potency (Tov112D)

Cc1cccc(-c2nn3c(c2-c2ccnc4ccc(C(N)=O)cc24)CCC3)n1
inactive: Potency (C33A) | Potency (CAOV3) | outcome (CASKI) | Potency (Es-2) | Potency (HeLa) | Potency (Hek293T) | Potency (JEG-3) | Potency (OV90) | Potency (PA-1) | Potency (SKOV3) | Potency (Tov-21-G)
